Assay outcomes from PubChem.
MCF10A rereplic: DNA re-replication induction in MCF 10a cells. MCF 10A DNA re-replication, Hoechst nuclear intensity, 48 h. Potency, µM (top dose mostly 46.1 µM), usual class: activators. hit rate 2.9% among 350,000; note: nearly all actives have a fitted effect of over 50% in size
SW480 rerep: DNA re-replication induction in SW480 cells | SW480 DNA re-replication, Hoechst DNA content imaging, 48 h | Potency, µM (highest dose often 46.1 µM), hits mostly activators | hit rate 1.8% among 340,000 | AID 624297; note: nearly all actives have a fitted effect of over 55% in size
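250 cells/well; 23 nL cpd via pin tool; 48 hr, 37 C, 5% CO2; Hoechst 40 min; imager read of total nuclear intensity, ex 405/em 500-530 nm.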
KB-V1 cytotox: kills drug-selected multidrug resistant KB-V1 cells; Potency, µM (titrated, usually from 46.1 µM), usual class: cytotoxic; AID 1347076; hit rate 3.4% among 400,000; KB-V1 MDR cells viability, CellTiter-Glo, 72 h; note: nearly all actives have a fitted effect of over 60% in size
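Readout: CellTiter-Glo luminescence, 10 min after addition. Cells: KB-V1 MDR subline, 72 h at 37 degrees C with compound. Analysis: corrected, normalized data fitted to concentration-effect curves.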
KB-3-1 cytotox: kills parental KB-3-1 adenocarcinoma cells | KB-3-1 viability, CellTiter-Glo ATP luminescence, 72 h | Potency, µM (highest dose often 46.1 µM), most hits filed as cytotoxic | AID 1347075 | hit rate 1.4% among 400,000; note: nearly all actives have a fitted effect of over 60% in size
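Luminescent ATP read-out (CellTiter-Glo) measures survival of drug-naive KB-3-1 cells after 72 h compound exposure at 37 °C. Titration series was screened from lowest to highest concentration, with DMSO vehicle plates as background controls.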
ELG1 repair inh: ELG1-dependent DNA repair inhibition; HEK293T ELG1-luciferase reporter, luminescence, 16 h; DNA damage induced by 5-fluorouridine; Potency, µM (titrated, usually from 46.1 µM), most hits filed as inhibitors; hit rate 2.3% among 330,000; AID 504467; note: nearly all actives have a fitted effect of over 55% in size
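HEK293T cells expressing luciferase-tagged ELG1 (2,000/well) received 5-Fluorouridine plus compound or DMSO for 16 hr at 37 °C. Luciferase was read by ONE-Glo luminescence after 30 min at room temperature.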
Hits are given with their value; [ ] = dose if it differs, or a comment. An excerpt weighted towards active compounds, which were near 8.2% of everything screened. Calls come from the whole dose curve; as a rule, active = well fitted curve in the direction sought with a large enough effect; inconclusive = small, poorly fitted or top-dose-only effect, or another doubt; inactive = no such curve, though single readings can be large; an effect the other way counts as inactive or inconclusive.

What do the screens show for `C(=N\NC1=Nc2cccc3cccc1c23)/c1cccnc1`?
MCF10A rereplic: inconclusive; SW480 rerep: inactive; KB-V1 cytotox: 16.4µM; KB-3-1 cytotox: inactive; ELG1 repair inh: inconclusive

Results for CCCNS(=O)(=O)c1ccc(OCC(=O)Nc2ccc3c(c2)OCCO3)c(C)c1 ?
MCF10A rereplic: inactive; SW480 rerep: inactive; KB-V1 cytotox: inactive; KB-3-1 cytotox: inactive; ELG1 repair inh: inactive

How did CCOC(=O)c1cnc2ccc(OCC)cc2c1N1CCN(c2ccccc2OC)CC1 do in these assays?
MCF10A rereplic: 18.4µM; SW480 rerep: inactive; KB-V1 cytotox: inconclusive; KB-3-1 cytotox: inconclusive; ELG1 repair inh: 14.6µM

What do the screens show for `CCCCNc1c(-c2cccc(-c3ccc(OC)cc3)c2)nc2ccc(C)cn12`?
MCF10A rereplic: 4.1µM; SW480 rerep: inconclusive; KB-V1 cytotox: inconclusive; KB-3-1 cytotox: inconclusive; ELG1 repair inh: 3.2µM

What do the screens show for `COc1ccc(-c2csc(C(C)(O)c3cccc(OC)c3)n2)cc1` (stereo unspecified)?
KB-V1 cytotox: inconclusive; KB-3-1 cytotox: inactive

How did CC(C)(C)c1ccc(-c2conc2N)cc1 do in these assays?
MCF10A rereplic: 17.8µM; SW480 rerep: inconclusive; KB-V1 cytotox: inactive; KB-3-1 cytotox: inactive; ELG1 repair inh: inconclusive

Results for CCOC(=O)c1ccc2c(c1)N(Cc1ccc(F)cc1Cl)C(=O)c1ccccc1S2(=O)=O ?
KB-V1 cytotox: inactive; KB-3-1 cytotox: inactive

How did Cc1cccc(C)c1NC(=O)CNC(=O)c1ccc(NS(=O)(=O)c2ccc3[nH]c(=O)[nH]c3c2)cc1 do in these assays?
MCF10A rereplic: inactive; SW480 rerep: inactive; KB-V1 cytotox: inactive; KB-3-1 cytotox: inactive; ELG1 repair inh: inactive

What do the screens show for `COC(=O)c1ccc2[nH]c3cccc(/C(=C/c4ccccc4)c4ccccc4)c3c2c1`?
MCF10A rereplic: 12µM; SW480 rerep: inactive; KB-V1 cytotox: inconclusive; KB-3-1 cytotox: inconclusive; ELG1 repair inh: inactive

How did Cc1cccn2c(=O)c3cc(C(=O)NC4CCCC4)c(=N)n(C4CCCCC4)c3nc12 do in these assays?
MCF10A rereplic: inactive; SW480 rerep: 3.26µM; KB-V1 cytotox: inactive; KB-3-1 cytotox: inactive; ELG1 repair inh: inconclusive

What do the screens show for `Cc1cc2nc(/N=C(\N)NC(=O)C(C)C)nc(C)c2cc1C`?
MCF10A rereplic: inactive; SW480 rerep: inactive; KB-V1 cytotox: inactive; KB-3-1 cytotox: 15µM; ELG1 repair inh: inactive

What do the screens show for `CC(=O)NC[C@@H]1CN(c2ccc(N3CCOCC3)c(F)c2)C(=O)O1`?
MCF10A rereplic: inactive; SW480 rerep: inactive

How did CC(=O)Nc1ccc(S(=O)(=O)NCCC(=O)NCc2ccncc2)cc1 do in these assays?
MCF10A rereplic: inactive; SW480 rerep: inactive; KB-V1 cytotox: inactive; KB-3-1 cytotox: inactive; ELG1 repair inh: inactive

What do the screens show for `CN(C)c1ccc(/C=C\C=C/c2ccnc3ccccc23)cc1`?
KB-V1 cytotox: inactive; KB-3-1 cytotox: 0.92µM

How did Cc1cccc(Cn2c(-c3ccccc3)nc3ccccc32)c1 do in these assays?
KB-V1 cytotox: inactive; KB-3-1 cytotox: inconclusive

How did C=CCNC(=O)CSc1nc2sc3c(c2c(=O)n1CCCOC)CCC3 do in these assays?
MCF10A rereplic: 6.5µM; SW480 rerep: inactive; KB-V1 cytotox: inactive; KB-3-1 cytotox: inactive; ELG1 repair inh: inactive

How did Cc1cccc(OCCCCc2c(C)n[nH]c2C)c1C do in these assays?
MCF10A rereplic: inconclusive; SW480 rerep: inactive; KB-V1 cytotox: 16µM; KB-3-1 cytotox: inconclusive; ELG1 repair inh: inactive

What do the screens show for `CC(C)CN1C(=O)CSCC1(C)C(=O)Nc1ccc2c(c1)OCCO2` (stereo unspecified)?
KB-V1 cytotox: inconclusive; KB-3-1 cytotox: inactive

Results for Cc1nc(-c2ccccc2)nc2[nH]c(=O)n(-c3ccccc3)c(=O)c12 ?
MCF10A rereplic: inactive; SW480 rerep: inactive; KB-V1 cytotox: 20.6µM; KB-3-1 cytotox: inconclusive; ELG1 repair inh: inconclusive

How did O=S(Cc1ccc(Br)cc1)Cc1nnc(SCc2c(F)cccc2Cl)n1-c1ccccc1 (stereo unspecified) do in these assays?
MCF10A rereplic: inconclusive; SW480 rerep: inactive; KB-V1 cytotox: 2.3µM; KB-3-1 cytotox: inconclusive; ELG1 repair inh: 23µM

What do the screens show for `O=C(Cn1c(=O)n(CC2CCCO2)c(=O)c2ccccc21)Nc1ccc(F)cc1F` (stereo unspecified)?
KB-V1 cytotox: inactive; KB-3-1 cytotox: inactive

Results for CC(=O)c1sc(NC(=O)CN2C(=O)NC3(CCCC3)C2=O)nc1-c1ccccc1 ?
MCF10A rereplic: inactive; SW480 rerep: inactive; KB-V1 cytotox: inactive; KB-3-1 cytotox: inactive; ELG1 repair inh: inactive

What do the screens show for `COc1ccccc1NC(=O)CSc1ncc2c(n1)-c1ccccc1N(Cc1ccccc1C)S2(=O)=O`?
KB-V1 cytotox: inactive; KB-3-1 cytotox: inconclusive

How did CC1(S(=O)(=O)O)CC(=O)c2ccccc2C1=O (stereo unspecified) do in these assays?
MCF10A rereplic: inconclusive; SW480 rerep: 14.6µM; KB-V1 cytotox: inactive; KB-3-1 cytotox: inconclusive; ELG1 repair inh: inactive

What do the screens show for `O=C(Nc1cccc(Br)c1)c1cccc(OC(=S)N2CCOCC2)c1`?
MCF10A rereplic: inconclusive; SW480 rerep: inactive; KB-V1 cytotox: inconclusive; KB-3-1 cytotox: inconclusive; ELG1 repair inh: 15µM

How did OCC[C@@H]1C[C@H](O)[C@@H](O)[C@@]2(OCc3ccc(CO)cc32)O1 do in these assays?
KB-V1 cytotox: inactive; KB-3-1 cytotox: inconclusive

What do the screens show for `CC(C)c1ccc(NC(=O)CSc2nnc(-c3ccccn3)n2C)cc1`?
MCF10A rereplic: inactive; SW480 rerep: inactive; KB-V1 cytotox: 5.2µM; KB-3-1 cytotox: inactive; ELG1 repair inh: inactive

How did CC(C)C[C@@H](NC(=O)C1CCC(CNC(=O)[C@H](Cc2ccccc2)NC(=O)OC(C)(C)C)CC1)C(=O)O (stereo partly specified) do in these assays?
MCF10A rereplic: inactive; SW480 rerep: inactive; KB-V1 cytotox: inactive; KB-3-1 cytotox: inactive; ELG1 repair inh: inactive

How did Cc1ccc(S(=O)(=O)N2CCN(S(=O)(=O)N3CCCCC3)CC2)c(C)c1 do in these assays?
MCF10A rereplic: inactive; SW480 rerep: inactive; KB-V1 cytotox: inactive; KB-3-1 cytotox: inactive; ELG1 repair inh: 16.4µM

What do the screens show for `CCN(CC)S(=O)(=O)c1ccc(C)c(NC(=S)N2CCN(C/C=C/c3ccccc3)CC2)c1`?
MCF10A rereplic: inactive; SW480 rerep: inactive; KB-V1 cytotox: inactive; KB-3-1 cytotox: inconclusive; ELG1 repair inh: 11.6µM

What do the screens show for `COc1ccc(-c2nn(-c3ccccc3)cc2/C=C/C(=O)N2CCN(c3ccccn3)CC2)cc1`?
MCF10A rereplic: inactive; SW480 rerep: inactive; KB-V1 cytotox: 15µM; KB-3-1 cytotox: inactive; ELG1 repair inh: inactive
